# In PubChem BioAssay (Tox21):
# Values without a mark were called inactive. Inconclusive results are not listed. Entries that show only a call come without a potency. Active and inactive are the calls of the source. Unless noted, calls follow the shape of the full dose curve.
# Tests used:
# [1] = Nuclear factor erythroid 2-related factor 2/antioxidant responsive element (Nrf2/ARE) small molecule agonists: qHTS cell viability counter screen in human keratinocytes (AID 1919968; active = well fitted curve in the direction sought with a large enough effect in the repeat runs; an effect the other way counts as inactive or inconclusive; also: nearly all actives have a fitted effect of over 55% in size)
# Method in brief: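 KeratinoSens cells (HaCaT keratinocytes stably carrying an ARE-luciferase reporter) were seeded at 1,500 cells/well and rested 5 h at 37 C/5% CO2. They were then exposed to compounds in DMSO for 23 h. Viability was read by CellTiter-Fluor fluorescence after 1 h.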
# [2] = Nuclear factor erythroid 2-related factor 2/antioxidant responsive element (Nrf2/ARE) small molecule agonists: luciferase reporter gene qHTS assay in human keratinocytes (AID 1919969); also: nearly all actives have a fitted effect of over 35% in size; also: potency is read from the fitted curve at half-maximal effect
# [3] = target: Gonadotropin-releasing hormone receptor (Homo sapiens) (UniProt P30968); assay: Human gonadotropin-releasing hormone receptor (GnRHR) small molecule agonists, calcium flux assay in GnRHR-HEK293 cells (AID 1920063); also: nearly all actives have a fitted effect of over 35% in size
# Method in brief: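 HEK293 cells stably expressing human GnRHR were plated 18 h at 37 °C, loaded with calcium dye 1 h at 37 °C, then given compound in agonist mode; fluorescence (Ex/Em 480/540) read kinetically for 3 min at 1 s intervals.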
# [4] = target: KiSS-1 receptor (Homo sapiens) (UniProt Q969F8); assay: Human kisspeptin (KISS1R) small molecule agonists, calcium flux assay in KISS1R-HEK293 cells (AID 1920064; active = well fitted curve in the direction sought with a large enough effect in the repeat runs; an effect the other way counts as inactive or inconclusive)
# Method in brief: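 HEK293 cells stably expressing human KISS1R were plated 18 h at 37 °C, loaded with calcium dye for 1 h at 37 °C, then given compound by pin tool. Fluorescence (Ex/Em 480/540) was read kinetically for 3 min.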
# [5] = G protein-coupled receptor (GPCR) small molecule agonists, calcium flux assay: HEK293 wild type cell line counter screen (AID 1920065)
# Method in brief: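 Cells were plated and cultured 18 h at 37 C/5% CO2, then loaded with calcium dye for 1 h at 37 C. Compounds in DMSO were pin-transferred in agonist mode, and fluorescence (Ex/Em 480/540) was read kinetically for 3 min at 1 s intervals.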
# [6] = p53 small molecule agonists, cell-based qHTS assay with rat liver microsomes: qHTS cell viability counter screen (AID 1963580); also: nearly all actives have a fitted effect of over 45% in size
# Method in brief: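 p53RE-bla HCT-116 cells (4,000/well) rested 5 h at 37 C, then given Tox21 compounds in DMSO with rat liver microsomes (0.5 mg/mL final) plus NADPH (0.5 mg/mL final) for 16 h at 37 C. Viability read by CellTiter-Glo luminescence after 30 min at room temperature.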
# [7] = p53 small molecule agonists, cell-based qHTS assay: qHTS cell viability counter screen (AID 1963581); also: nearly all actives have a fitted effect of over 45% in size
# Method in brief: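 p53RE-bla HCT-116 cells were exposed to compounds for 16 h at 37 C; after the beta-lactamase FRET read in the same wells, CellTiter-Glo was added and luminescence (intracellular ATP) read after 30 min at room temperature.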
# [8] = target: 5-hydroxytryptamine receptor 2A (Homo sapiens) (UniProt P28223); assay: 5-hydroxytryptamine receptor 2A (HTR2A) small molecule antagonists, cell-based qHTS assay (AID 1963586); also: nearly all actives have a fitted effect of over 45% in size
# Method in brief: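 Antagonist-mode intracellular calcium assay: DOI (4 nM) added after 5 min compound pre-incubation at room temperature to dye-loaded HTR2A-CHO cells. Fluorescence followed for 3 min, sampled every second.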
# [9] = target: 5-hydroxytryptamine receptor 2A (Homo sapiens) (UniProt P28223); assay: 5-hydroxytryptamine receptor 2A (HTR2A) small molecule agonists, cell-based qHTS assay (AID 1963587); also: nearly all actives have a fitted effect of over 30% in size
# Method in brief: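 HTR2A-CHO cells, plated 18 h at 37 C/5% CO2, dye-loaded 1 h at 37 C; compounds in DMSO added by pin tool (agonist mode). Intracellular calcium flux read as kinetic fluorescence on FDSS over 2 min at 1 s intervals.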
# [10] = target: Muscarinic acetylcholine receptor M1 (Homo sapiens) (UniProt P11229); assay: Cholinergic receptor muscarinic 1 (CHRM1) small molecule antagonists, cell-based qHTS assay (AID 1963588); also: nearly all actives have a fitted effect of over 40% in size
# Method in brief: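 CHRM1-CHO calcium-flux assay, antagonist mode. Cells were seeded 18 h, dye-loaded 1 h at 37 C and given compound for 5 min at RT, then acetylcholine was added at 50nM. FDSS fluorescence was read 3 min; 15 concentrations, three runs.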
# [11] = target: Muscarinic acetylcholine receptor M1 (Homo sapiens) (UniProt P11229); assay: Cholinergic receptor muscarinic 1 (CHRM1) small molecule agonists, cell-based qHTS assay (AID 1963589); also: nearly all actives have a fitted effect of over 35% in size
# Method in brief: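 CHO cells stably expressing human CHRM1, seeded 18 h at 37 C/5% CO2, dye-loaded 1 h at 37 C, then given compound in agonist mode; intracellular calcium fluorescence read kinetically at 1 s intervals. Fifteen concentrations, three independent runs.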
# [12] = cAMP Responsive Elements (CRE) small molecule agonists, cell-based qHTS assay (AID 1963590)
# Method in brief: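 CRE-bla HEK 293T cells in DMEM with 10% dialyzed FBS, NEAA, pyruvate and 25 mM HEPES were plated 18 h at 37 C/5% CO2, then exposed to compounds in DMSO for 3 h before LiveBLAzer B/G FRET substrate addition.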
# [13] = cAMP Responsive Elements (CRE) small molecule antagonists, cell-based qHTS assay (AID 1963591; active = well fitted inhibition curve with a large enough effect in the signal ratio in the repeat runs, not every such curve was filed as active; the % refers to the signal ratio)
# Method in brief: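 CRE-bla HEK293T cells were plated 18 h at 37 °C/5% CO2, pinned with compound in DMSO, then stimulated with NKH477 at 0.25 uM final for 3 h. LiveBLAzer B/G FRET substrate was added and plates incubated 2 h at room temperature.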
# [14] = target: Beta-2 adrenergic receptor (Homo sapiens) (UniProt P07550); assay: Adrenergic beta2 receptor (ADRB2) small molecule antagonists, cell-based qHTS assay (AID 1963592); also: nearly all actives have a fitted effect of over 50% in size; also: potency is read from the fitted curve at half-maximal effect
# Method in brief: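 Cells (CHO, stable ADRB2 overexpression) incubated 18-20hr at 37C; compounds added from DMSO; agonist mix (1nM isoproterenol, 100uM IBMX, 25uM Ro-20-1724) added; 0.5hr RT; d2-cAMP and anti-cAMP-cryptate added; 1hr RT; 665/615 nm read.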
# [15] = target: D(2) dopamine receptor (Homo sapiens) (UniProt P14416); assay: Dopamine D2 receptor (DRD2) small molecule agonists, cell-based qHTS assay (AID 1963594); also: nearly all actives have a fitted effect of over 35% in size
# Method in brief: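 HEK293 cells stably expressing DRD2 were cultured 24 h at 37 C, then given Ro20-1724 (0.1 mM final) and compounds for 10 min at room temperature. NKH477 (200nM) was then added for 30 min. cAMP was read by HTRF.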
# [16] = target: D(2) dopamine receptor (Homo sapiens) (UniProt P14416); assay: Dopamine D2 receptor (DRD2) small molecule antagonists, cell-based qHTS assay (AID 1963595; active = well fitted inhibition curve with a large enough effect in the signal ratio in the repeat runs, with a control signal flat; the % refers to the signal ratio)
# Method in brief: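 Antagonist mode in DRD2-HEK293 cells: after compound addition with 0.1 mM Ro20-1724, cells received quinpirole (12 nM) and NKH477 (200 nM) for 30 min at room temperature; HTRF cAMP read after 1 h detection.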
# [17] = p53 small molecule agonists, cell-based qHTS assay with human liver microsomes (AID 1963577);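 also: p53 response element beta-lactamase reporter cells with liver microsomes plus NADPH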
# Method in brief: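 16 h, 37 C exposure of p53RE-bla cells to compounds with human liver microsomes and NADPH (0.5 mg/mL final each); detection via LiveBLAzer mixture, 2 h dark at room temperature.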
# [18] = p53 small molecule agonists, cell-based qHTS assay with rat liver microsomes (AID 1963578)
# Method in brief: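 With rat liver microsomes and NADPH present (0.5 mg/mL final each), p53RE-bla cells are treated with compound for 16 h at 37 C. LiveBLAzer detection mixture is then applied for 2 h at room temperature in the dark.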
# [19] = p53 small molecule agonists, cell-based qHTS assay with human liver microsomes: qHTS cell viability counter screen (AID 1963579); also: nearly all actives have a fitted effect of over 45% in size
# Method in brief: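 In this multiplexed counter screen, the reporter plates were subsequently treated with CellTiter-Glo so that cell viability, reflected by luminescence, could be recorded for p53RE-bla cells dosed 16 h with compounds under microsomal activation (HLM and NADPH).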
# [20] = p53 small molecule agonists, cell-based qHTS assay (AID 1963582; active = well fitted activation curve with a large enough effect in the signal ratio in the repeat runs, not every such curve was filed as active; the % refers to the signal ratio)
# Method in brief: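 p53RE-bla beta-lactamase reporter cells rested 5 h at 37 C/5% CO2, then received compounds in DMSO by pin transfer and were incubated 16 h at 37 C. LiveBLAzer B/G FRET substrate was loaded for 2 h at room temperature before fluorescence reading.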
# Muscarinic acetylcholine receptor M1 (Homo sapiens), sequence (P11229 whole entry, looked up): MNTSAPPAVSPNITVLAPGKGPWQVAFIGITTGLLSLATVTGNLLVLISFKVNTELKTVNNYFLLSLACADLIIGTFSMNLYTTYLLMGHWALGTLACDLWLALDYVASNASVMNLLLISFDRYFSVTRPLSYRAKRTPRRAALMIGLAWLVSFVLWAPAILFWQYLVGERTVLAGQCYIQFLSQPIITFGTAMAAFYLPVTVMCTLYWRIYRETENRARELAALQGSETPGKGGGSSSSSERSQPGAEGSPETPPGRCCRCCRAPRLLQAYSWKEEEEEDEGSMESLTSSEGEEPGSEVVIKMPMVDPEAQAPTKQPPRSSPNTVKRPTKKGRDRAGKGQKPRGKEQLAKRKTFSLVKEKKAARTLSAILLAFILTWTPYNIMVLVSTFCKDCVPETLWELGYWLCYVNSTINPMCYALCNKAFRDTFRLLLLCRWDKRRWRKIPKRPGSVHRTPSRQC
# D(2) dopamine receptor (Homo sapiens), sequence (P14416 whole entry, looked up): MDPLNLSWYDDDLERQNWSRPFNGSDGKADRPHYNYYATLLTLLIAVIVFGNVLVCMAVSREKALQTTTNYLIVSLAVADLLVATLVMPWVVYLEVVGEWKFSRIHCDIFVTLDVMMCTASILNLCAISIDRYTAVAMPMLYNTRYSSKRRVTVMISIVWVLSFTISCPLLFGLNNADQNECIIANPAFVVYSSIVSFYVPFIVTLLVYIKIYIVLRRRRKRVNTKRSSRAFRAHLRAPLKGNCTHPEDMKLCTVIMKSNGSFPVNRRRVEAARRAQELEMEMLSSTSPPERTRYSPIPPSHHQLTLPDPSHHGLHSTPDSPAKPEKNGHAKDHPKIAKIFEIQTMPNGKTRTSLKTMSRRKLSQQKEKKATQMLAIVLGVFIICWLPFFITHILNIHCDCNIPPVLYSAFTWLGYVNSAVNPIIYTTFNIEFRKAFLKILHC
# KiSS-1 receptor (Homo sapiens), sequence (Q969F8 whole entry, looked up): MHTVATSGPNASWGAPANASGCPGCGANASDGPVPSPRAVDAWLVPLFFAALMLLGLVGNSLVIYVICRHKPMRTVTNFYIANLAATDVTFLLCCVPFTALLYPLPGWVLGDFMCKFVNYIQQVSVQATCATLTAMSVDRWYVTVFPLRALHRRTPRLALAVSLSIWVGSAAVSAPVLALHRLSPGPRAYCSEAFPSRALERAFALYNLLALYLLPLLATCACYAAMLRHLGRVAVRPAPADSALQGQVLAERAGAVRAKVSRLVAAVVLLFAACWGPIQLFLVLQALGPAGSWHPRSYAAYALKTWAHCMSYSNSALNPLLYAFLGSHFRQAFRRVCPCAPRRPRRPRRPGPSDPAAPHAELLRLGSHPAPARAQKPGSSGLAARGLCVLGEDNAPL
# Gonadotropin-releasing hormone receptor (Homo sapiens), sequence (P30968 whole entry, looked up): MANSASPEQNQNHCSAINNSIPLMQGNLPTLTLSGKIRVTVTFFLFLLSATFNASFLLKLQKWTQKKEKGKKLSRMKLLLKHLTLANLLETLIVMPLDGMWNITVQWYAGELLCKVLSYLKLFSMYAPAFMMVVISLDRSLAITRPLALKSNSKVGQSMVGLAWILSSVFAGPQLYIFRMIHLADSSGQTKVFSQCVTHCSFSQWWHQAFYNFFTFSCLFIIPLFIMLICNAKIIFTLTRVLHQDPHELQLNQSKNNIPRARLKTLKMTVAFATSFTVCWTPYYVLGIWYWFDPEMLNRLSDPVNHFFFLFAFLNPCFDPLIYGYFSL
# Beta-2 adrenergic receptor (Homo sapiens), sequence (P07550 whole entry, looked up): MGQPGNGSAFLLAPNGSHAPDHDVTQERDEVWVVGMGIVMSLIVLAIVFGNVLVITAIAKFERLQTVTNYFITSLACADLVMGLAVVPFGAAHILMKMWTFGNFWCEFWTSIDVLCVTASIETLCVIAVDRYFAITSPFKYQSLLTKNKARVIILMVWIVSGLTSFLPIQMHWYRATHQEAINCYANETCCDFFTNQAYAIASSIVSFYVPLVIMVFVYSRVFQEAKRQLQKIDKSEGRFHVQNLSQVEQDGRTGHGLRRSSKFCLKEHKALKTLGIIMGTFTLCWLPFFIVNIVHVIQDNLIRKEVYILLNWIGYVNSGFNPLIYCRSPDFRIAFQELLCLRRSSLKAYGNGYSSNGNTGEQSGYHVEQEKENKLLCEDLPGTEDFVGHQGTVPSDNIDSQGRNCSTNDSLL
# 5-hydroxytryptamine receptor 2A (Homo sapiens), sequence (P28223 whole entry, looked up): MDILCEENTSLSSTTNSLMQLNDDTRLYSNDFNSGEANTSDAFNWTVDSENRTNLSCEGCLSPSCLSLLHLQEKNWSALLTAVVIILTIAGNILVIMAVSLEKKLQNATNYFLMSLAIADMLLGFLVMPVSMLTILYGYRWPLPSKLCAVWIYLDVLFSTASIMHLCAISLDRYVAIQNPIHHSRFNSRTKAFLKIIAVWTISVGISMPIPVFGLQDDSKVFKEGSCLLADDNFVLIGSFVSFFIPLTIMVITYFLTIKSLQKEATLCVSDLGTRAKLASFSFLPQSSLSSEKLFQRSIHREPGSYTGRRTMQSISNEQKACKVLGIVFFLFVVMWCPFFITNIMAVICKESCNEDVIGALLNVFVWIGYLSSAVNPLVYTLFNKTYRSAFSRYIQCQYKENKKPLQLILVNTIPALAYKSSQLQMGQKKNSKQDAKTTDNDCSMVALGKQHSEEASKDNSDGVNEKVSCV
SMILES,Potency [1],Potency [2],Potency [3],Potency [4],Potency [5],Potency [6],Potency [7],Potency [8],Potency [9],Potency [10],Potency [11],Potency [12],Potency [13],Potency [14],Potency [15],Potency [16],Potency [17],Potency [18],Potency [19],Potency [20]
CCOP(=S)(S)OCC,inactive,64.4 µM (active),inactive,inactive,inactive,inactive,inactive,inactive,inactive,inactive,inactive,inactive,inactive,inactive,inactive,inactive,–,–,–,–
Oc1cccc(Cl)c1,inactive,inactive,inactive,inactive,–,inactive,inactive,inactive,inactive,inactive,inactive,inactive,inactive,inactive,inactive,inactive,inactive,inactive,inactive,–
CCC(C)(C)O,inactive,inactive,inactive,inactive,inactive,–,–,–,inactive,inactive,inactive,inactive,inactive,inactive,inactive,inactive,–,–,inactive,–
CC(=O)NC1CCSC1=O (centres undefined),inactive,inactive,inactive,inactive,inactive,inactive,inactive,inactive,inactive,inactive,inactive,inactive,inactive,inactive,–,–,–,–,–,–
COc1nn(CSP(=S)(OC)OC)c(=O)s1,inactive,68.6 µM (active),inactive,inactive,inactive,–,–,inactive,inactive,–,inactive,–,–,inactive,–,–,–,–,–,–
Clc1cccc(SC2CCNCC2)n1,inactive,inactive,inactive,inactive,inactive,inactive,–,–,–,–,inactive,inactive,inactive,15 µM (active),inactive,inactive,–,–,–,–
NNCc1ccccc1,inactive,inactive,inactive,inactive,inactive,inactive,inactive,–,–,inactive,inactive,inactive,inactive,–,inactive,inactive,–,–,–,–
CNC(=O)Oc1cccc(N=CN(C)C)c1,inactive,inactive,inactive,inactive,inactive,–,inactive,–,inactive,inactive,inactive,inactive,inactive,inactive,–,inactive,–,–,inactive,inactive
CCc1cc2c(s1)-n1c(C)nnc1CN=C2c1ccccc1Cl,inactive,inactive,inactive,inactive,inactive,inactive,inactive,inactive,inactive,inactive,inactive,inactive,–,–,inactive,inactive,–,–,–,–
CCCCC(CC)COP(=O)(Oc1ccccc1)Oc1ccccc1 (centres undefined),inactive,30.6 µM (active),inactive,inactive,–,inactive,inactive,inactive,inactive,inactive,inactive,–,–,inactive,inactive,inactive,–,–,inactive,–
